Assay results published in PubChem BioAssay AID488966 (Southern Research Specialized Biocontainment Screening …, 2010).
Several values for one entry are separate records, joined by “and”; a condition that tells them apart may be missing. Equal values may be shown once. Among all 340,000 compounds or so, about 55 (0.02%) were called active.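 The calls were made as follows: active = phage lysis inhibition, versus mean bacterial control, above a set limit; inconclusive = no clear call, values can overlap the other calls; inactive = the rest.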 Only a sample is shown. Measured potencies and affinities stand elsewhere.

test: protection from phage-mediated lysis, alamar blue read-out – E. coli UTI89, K1F phage, bacterial capsule biogenesis inhibitors (AID 488966); settings: 2 h; inhibition: at 100 µM, active compounds read high unless noted; series mostly up to 300 µM;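 also: capsule biogenesis inhibitors block K1F phage lysis so surviving cells raise fluorescence; higher fluorescence means more inhibition of phage lysis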

inhibition, inactive:
CC1=C(C(=O)OCC(C)C)C23C(=O)c4ccccc4C2(O1)OC(N)=C3C#N (configuration not stated) 0.06%, Cc1ccc2nc(C3CCCN3Cc3nc(CCC(C)C)no3)[nH]c2c1 (configuration not stated) 0.57%, COc1cc(CCC(=O)NCC2CCCO2)cc(OC)c1OC (configuration not stated) 0.13%, CC(OC(=O)CCCN1C(=O)c2ccccc2C1=O)C(=O)Nc1ncc(Cl)cc1Cl (configuration not stated) 0.75%, NC(N)=N/N=C/c1ccc(OCc2ccccc2)c(OCc2ccccc2)c1 1.28%, O=C(Cc1ccsc1)Nc1ccc2c(c1)OCO2 0.48% [at 50 µM, active compounds read high], Cc1occc1C(=O)NNC(=O)CN1C(=O)NC2(CCCCC2)C1=O 1% [at 50 µM, active compounds read high], CN(C)C1=NC[C@H](Cc2ccccc2)N1CC1CCCC1 6.41%, O=C(C1CCCO1)N1CCN(S(=O)(=O)c2ccc(F)cc2)CC1 (configuration not stated) -0.11% [at 50 µM, active compounds read high], NC(N)=N/N=C/c1ccc(OCc2ccc(Cl)cc2)cc1 -12.3%, O=C(c1cc2ccccc2o1)N1CCN(c2ccccn2)CC1 0.07%, CCOCCCNC(=O)CCc1ccc(S(=O)(=O)Nc2ccc(C)cc2)cc1 -0.65%, COc1ccc(C(=O)Nc2ccc3c(c2)nc(CCNC(C)=O)n3C)cc1 5.13%, Brc1c(OCCOCCn2cncn2)ccc2ccccc12 -1.02%, N=C(N)c1ccc(O)cc1 -1.49%, Cc1ccc(S(=O)(=O)c2c(C)cc(C)nc2Oc2cccc(C)c2C)cc1 1.5%, COc1cc(/C=N/N=C(N)N)ccc1OCc1ccc(Cl)cc1 1.12%, CN(C)S(=O)(=O)c1ccc(C(=O)N(c2ccccn2)c2ccccn2)cc1 0.22%, C=CCn1c(C)nnc1SCC(=O)c1[nH]c(C)c(C(C)=O)c1C -0.26%, COc1ccc(C(=O)NNC(=O)CCc2nc3ccccc3c(=O)[nH]2)cc1 -0.85%, O=C1CCCN1C(=O)CSc1ccc2ccccc2n1 0.65% [at 50 µM, active compounds read high], COc1ccc(CC(=O)Nc2ccc(N3CCOCC3)cc2)cc1OC -0.16%, CCOC(=O)C1CCCN(c2c(NCCCN(C)Cc3ccccc3)c(=O)c2=O)C1 (configuration not stated) 2.34%, N=C1/C(=C\c2ccc(SCc3ccco3)o2)C(=O)N=C2SC=NN12, COc1ccc(-c2c(C)oc3c(CN4CCOCC4)c(O)ccc3c2=O)cc1 0.06%, O=C(CSc1nc2c(cnn2-c2ccccc2)c(=O)[nH]1)NC1CCS(=O)(=O)C1 (configuration not stated) -0.1%, N=c1n(CCN2CCCCC2)c2ccccc2n1CC(O)c1ccc(Cl)c(Cl)c1 (configuration not stated) -4.43%, C[C@H](CO)N1C[C@H](C)[C@@H](CN(C)Cc2ccc(C(=O)O)cc2)Oc2c(NS(=O)(=O)c3ccccc3)cccc2C1=O 0.71%, CC(C)Oc1ccc(C2c3c(oc4ccccc4c3=O)C(=O)N2CCCN2CCOCC2)cc1 (configuration not stated) 7.09%, Cc1cc2oc3c(c(=O)c2cc1C)C(c1ccc(F)cc1)N(CCCN1CCOCC1)C3=O (configuration not stated) 10.1%, O=C(CSc1nnc(CNC(=O)c2ccco2)o1)Nc1nc2ccccc2s1 0.07%, CC(=O)NC1=NN(C(C)=O)C(C)(c2cccnc2)S1 (configuration not stated) 0.35%, Cc1ccc(NC(=O)CN(C)C(=O)Cn2nnc(-c3ccccc3C)n2)cc1 -2.28%, CCN(CC)c1ccc2c(O)cc(=O)oc2c1 0.26%, CCC1(CC)C(=O)NC(=O)NC1=NCCc1c[nH]c2ccccc12 8.91%, COc1cc(/C=N/O)ccc1OCc1ccccc1Cl 2.6%, CC(=O)c1ccc(C(C)(C)c2ccc(C(C)=O)s2)s1 1.04%, COc1ccc(C(=O)Nc2nc3ccc(OC)cc3s2)cc1 0.38%, COC(=O)Nc1nc(Sc2ncc(C(F)(F)F)cc2Cl)n[nH]1 1.11%, CCSc1ccccc1C(=O)Nc1ccc([N+](=O)[O-])cc1OC -0.1%, Cn1c(N)c(C(=O)Nc2cccc(Cl)c2)c(=O)n(C)c1=O 0.32%, N=C(N)c1ccccc1 3.36% and 4.08%, O=C(CCCc1nc2ccccc2s1)Nc1ccc(N2CCOCC2)cc1 0.19%, CC1Cc2ccccc2N1C(=O)COC(=O)CSc1ccc(F)cc1 (configuration not stated) 0.27% [at 50 µM, active compounds read high], CCOC(=O)C(Cc1ccc(O)cc1)NC(=O)CNC(=O)C(CC(C)C)NC(=O)OC(C)(C)C (configuration not stated) 4.94%, COc1cc(OC)c(OC)cc1CN(C)CC1CCCN(CCc2ccccc2F)C1 (configuration not stated) 0.88%, CC(C)C(NC(=O)c1ccccc1F)C(=O)OCC(=O)c1ccc(F)cc1 (configuration not stated) -0.86%, O=C(CSc1nc2ccc(Cl)cc2[nH]1)NCCc1ccc(Cl)cc1 0.86%, c1ccc2c(-c3cncc4ccccc34)cncc2c1 0.59%, N=c1n(CCN2CCCCC2)c2ccccc2n1CC(O)c1cccc(Br)c1 (configuration not stated), Cc1ccccc1NC(=O)CCN1CCN(C)CC1 -0.19%, Cc1c(NC(=S)NC(=O)c2cccc([N+](=O)[O-])c2)c(=O)n(-c2ccccc2)n1C -0.17%, COc1cccc(C(=O)Nc2ncc3c(n2)CC(C)CC3=O)c1 (configuration not stated) 0.02%, O=C(CCc1ccccc1)N=C1SC2CS(=O)(=O)CC2N1c1ccc(F)cc1 (configuration not stated) 0.07%, Cc1ccc(C(C)(C)C)cc1S(=O)(=O)Nc1cccc(C(=O)N2CCN(c3ccccn3)CC2)c1 -1.06% [at 50 µM, active compounds read high], Cc1ccc(C(=O)N2CCN(S(C)(=O)=O)C2)cc1 3.27%, Cc1ccccc1OCC(=O)Nc1ccc(C(=O)Nc2ccccc2C(=O)O)cc1 0.645% [at 50 µM, active compounds read high], COc1ccc(C(=O)OCC(=O)NCC2CCCCC2)cc1F -0.21% [at 50 µM, active compounds read high], CCC(CC)NC(=O)c1cc(OC)c(OC)cc1[N+](=O)[O-] 0.4%, Cc1cc2oc3c(c(=O)c2cc1C)C(c1ccc(C(C)C)cc1)N(CCCN1CCOCC1)C3=O (configuration not stated) 10.9%, COc1ccc(NC(=O)C(C)N2c3cccc4cccc(c34)S2(=O)=O)cc1 (configuration not stated) 4.61%, O=C(COc1ccc2c(-c3ccccc3)cc(=O)oc2c1)NCCCn1ccnc1 -2.78%
